# Assay outcomes from PubChem BioAssay.
# In the library only some 21% were active in any assay of this set; here they are far more common.
# IL1B secr inh – qHTS for Inhibitors of Inflammasome Signaling: IL-1-beta AlphaLISA Primary Screen; THP-1 LPS/ATP IL-1B secretion, AlphaLISA, 16 h; active compounds read low; activity change, % at 57.5 µM; AID 743279, 2014; hit rate 4.7% among 360,000; in the data active = activity change below about -50%; inconclusive = mostly about -30% to -49%
#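 Secreted IL-1B measured by AlphaLISA bead assay after 16 h compound exposure of THP-1 cells; compounds (final up to 57.5 uM) added 1 h before LPS (250 ng/mL) and ATP (1.25 mM) stimulation; lower signal means less secretion.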
# VP16 counter – VP16 counterscreen qHTS for inhibitors of ROR gamma transcriptional activity; Potency, µM (highest dose often 53.6 µM), inactives show top-dose activity, negative = inhibition, most hits filed as inhibitors; hit rate 3.5% among 310,000; Drosophila S2 Gal4-VP16 UAS-luciferase, luminescence, 20 h;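 note: Gal4-VP16 expression switched on by copper sulfate through the metallothionein promoter; potency is the fitted concentration of half-maximal effect; nearly all actives have a fitted effect of over 50% in size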
# ELG1 repair inh – qHTS screen for small molecules that inhibit ELG1-dependent DNA repair in human embryonic kidney (HEK293T) cells expressing luciferase-tagged ELG1; HEK293T ELG1-luciferase reporter, luminescence, 16 h; DNA damage induced by 5-fluorouridine; Potency, µM (doses to about 46.1 µM), inactives show at the top dose activity change, negative = inhibition, usual class: inhibitors; hit rate 2.3% among 330,000; note: potency is the fitted concentration of half-maximal effect; nearly all actives have a fitted effect of over 55% in size
#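 Step one: seed 2,000 cells per well. Step two: pin-transfer compound or DMSO alongside 5-fluorouridine. Step three: incubate 16 hr, 37 °C, 5% CO2. Step four: add ONE-Glo, wait 30 min, read luminescence.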
# TDP1 cell CPT – qHTS for Inhibitors of human tyrosyl-DNA phosphodiesterase 1 (TDP1): qHTS in cells in presence of CPT | chicken DT40 Tdp1-/-;hTDP1 cells + 20 nM CPT, ATP luminescence, 48 h | Potency, µM (top dose mostly 46.2 µM), without a hit: at the top dose activity change, negative = growth inhibition, usual class: inhibitors | hit rate 12% among 420,000 | AID 686979, 2013; note: potency is the fitted concentration of half-maximal effect; nearly all actives have a fitted effect of over 55% in size
#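 Chicken DT40 Tdp1-/- cells stably complemented with human TDP1 were seeded at 400 cells/well in medium containing 20 nM camptothecin, exposed to pin-transferred compounds, and grown at 37 °C for at least 48 hr. Viability was read as ATP luminescence.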
# RORgamma inh – qHTS for inhibitors of ROR gamma transcriptional activity | Nuclear receptor ROR-gamma (Mus musculus), P51450 | Drosophila S2 Gal4-RORgamma UAS-luciferase reporter, 20 h | Potency, µM (doses to about 53.6 µM), inactives show top-dose activity change, negative = inhibition, usual class: inhibitors | hit rate 5.4% among 310,000 | AID 2551, 2010; note: potency is the fitted concentration of half-maximal effect; nearly all actives have a fitted effect of over 60% in size
# Target sequence (P51450 whole entry, looked up, the tested form may be a part): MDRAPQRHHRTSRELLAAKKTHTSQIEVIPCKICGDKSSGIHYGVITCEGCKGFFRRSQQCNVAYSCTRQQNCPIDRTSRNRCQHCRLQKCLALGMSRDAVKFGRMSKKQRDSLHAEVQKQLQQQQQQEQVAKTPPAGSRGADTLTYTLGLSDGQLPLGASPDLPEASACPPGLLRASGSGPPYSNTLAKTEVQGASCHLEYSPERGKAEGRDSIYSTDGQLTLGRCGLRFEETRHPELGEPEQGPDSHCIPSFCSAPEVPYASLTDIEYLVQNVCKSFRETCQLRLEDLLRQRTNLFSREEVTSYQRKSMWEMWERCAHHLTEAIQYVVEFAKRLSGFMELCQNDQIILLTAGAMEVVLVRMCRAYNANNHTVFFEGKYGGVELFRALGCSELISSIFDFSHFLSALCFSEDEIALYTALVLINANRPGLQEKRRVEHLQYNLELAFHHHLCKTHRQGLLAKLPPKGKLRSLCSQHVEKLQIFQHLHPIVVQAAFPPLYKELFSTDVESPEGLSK
#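 Schneider cells (Drosophila), stable Gal4 DBD–ROR gamma + UAS-luc; 1 hr cmpd preincubation; Cu2+ induction 700 uM final; 20 hr ambient; luminescence.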
# DT40 TDP1 no CPT – qHTS for Inhibitors of human tyrosyl-DNA phosphodiesterase 1 (TDP1): qHTS in cells in absence of CPT; DT40 Tdp1-/- hTDP1 cells, no CPT, ATP luminescence, 48 h; Potency, µM (highest dose often 46.2 µM), for inactives: at the top dose activity change, negative = growth inhibition, most hits filed as inhibitors; hit rate 15% among 420,000; AID 686978, 2013; note: potency is the fitted concentration of half-maximal effect; nearly all actives have a fitted effect of over 55% in size
#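 DT40 Tdp1-/-;hTDP1 cells, no CPT (DMSO vehicle only), 400 cells/well; compounds pin-transferred; ≥48 hr, 37 °C; CellTiter-Glo 30 min RT dark, luminescence read.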
# Active calls of the source: *; ? = inconclusive; · = no result given; [ ] = remark or other dose. Unless noted, calls come from the whole dose curve; as a rule, active = well fitted curve in the direction sought with a large enough effect; inconclusive = small, poorly fitted or top-dose-only effect, or another doubt; inactive = no such curve, though single readings can be large; an effect the other way counts as inactive or inconclusive. % is set by controls: 0 for no effect and ±100 for the full control effect.
SMILES,IL1B secr inh,VP16 counter,ELG1 repair inh,TDP1 cell CPT,RORgamma inh,DT40 TDP1 no CPT
O=C(NNC(=S)NCc1ccco1)c1ccc(Cl)s1,15,-12%,-10%,?,1.8µM*,?
COc1ccc(N2CCN(C(=O)c3cn(Cc4ccccc4)nc3-c3cccnc3)CC2)cc1,10,·,-20%,-24%,·,-16%
OCCNc1cc(-n2nc(-c3ccccc3)cc2-c2ccccc2)ncn1,-16,0%,16µM*,?,23%,?
Cn1cccc1/C=N/NC(=O)CSc1nc2ccccc2n1C,-15,6%,-11%,-3%,20%,-19%
Cc1ccc(C)c(NC(=O)c2cc(S(=O)(=O)N3CCc4ccccc4C3)ccc2F)c1,·,·,·,-9%,·,-25%
CCOc1cc(C)c(C(C)C)cc1S(=O)(=O)n1cnc(C)c1,23,-2%,-7%,?,17%,?
CCN(CC)CCNC(=O)C(=O)Nc1ccc2c(c1)N(S(=O)(=O)c1cccs1)CCC2,-22,·,-3%,15µM*,·,16µM*
Fc1ccccc1Cn1nnc2c(-n3ccnc3)ncnc21,-17,-27%,0%,-13%,?,?
CCN(CC)Cc1nc2c(c(=O)[nH]1)C(CC)(CC)Cc1ccccc1-2,-7,5µM*,-6%,?,1.6µM*,?
CCCCNC(=O)CSc1nc2ccccc2c(=O)n1CCNC(C)=O,-28,-5%,0%,-3%,22%,21%
CCN(C(=O)CSc1nc2n[nH]c(C)c2c(=N)n1-c1cccc(OC)c1)c1cccc(C)c1,·,·,·,23µM*,·,?
Cc1ccc(S(=O)(=O)NCc2ccc(C(=O)NC3CCC(O)CC3)cc2)cc1C (stereo not drawn),-4,·,11%,-11%,·,-8%
O=C(NNC1=NCCC1)c1cccc(S(=O)(=O)N2CCOCC2)c1,6,?,6%,-5%,?,11%
COc1cccc([C@@H]2Oc3ccc(OC)cc3C(=O)[C@H]2OC(=O)NS(=O)(=O)c2ccc(F)cc2)c1,·,7%,·,·,-40%,·
CCOc1ccc(-c2nnc(SCc3nc4ccccc4[nH]3)n2N)cc1,-64*,7%,?,-20%,-42%,-2%
C/C(=N\OCC(=O)Nc1ccc(OC(F)(F)F)cc1)c1ccc2c(c1)OCCO2,-69*,?,?,-2%,?,?
Cc1ccc(S(=O)(=O)NCCS(=O)(=O)N2CCN(c3ccccc3)CC2)cc1,11,-10%,?,-22%,15%,?
COc1ccc(N(CC(=O)NCc2ccco2)C(=O)CCC(=O)Nc2nccs2)cc1,-14,-5%,-6%,7%,19%,-8%
OB(O)c1csc2ccccc12,·,-7%,·,-4%,6%,11µM*
Cc1cccc(N2CCN(CC(=O)Nc3ccc(S(=O)(=O)N4CCOCC4)cc3)CC2)c1C,-6,?,15µM*,15µM*,31%,9.2µM*
Cc1ccc(NC(=S)Nc2ccc3[nH]c(=O)[nH]c3c2)cc1,?,-23%,9%,?,10µM*,?
N#Cc1ccc(CN2CCC3(CC2)CCN(C(=O)c2cnccn2)CC3)cc1,·,8%,·,14%,-12%,27%
FC(F)(F)c1ccccc1-n1c(-c2cnccn2)n[nH]c1=S,17,-1%,?,-6%,11µM*,-19%
CS(=O)(=O)Nc1cccc(-c2ccc3ncnc(Nc4ccc(F)cc4)c3c2)c1,·,-1%,·,18µM*,?,?
O=C(CCCn1c(=S)[nH]c2cc3c(cc2c1=O)OCO3)NCc1cccc(Cl)c1,40,?,0%,?,13µM*,?
SMILES,IL1B secr inh,VP16 counter,ELG1 repair inh,TDP1 cell CPT,RORgamma inh,DT40 TDP1 no CPT
O=C(O)CCc1cc(I)c(O)c(I)c1,·,·,·,-25%,·,-19%
COc1ccc(O)c(/C=N/Nc2nc(Nc3ccccc3)nc(-n3nc(C)cc3C)n2)c1,-23,0.63µM*,2.6µM*,0.58µM*,0.63µM*,0.52µM*
Cc1[nH]c2ccc(F)cc2c(=O)c1SC(F)(F)C(F)C(F)(F)F (stereo not drawn),-2,-10%,?,?,7%,?
COC(=O)C1CCN(C(=O)c2ccc(SC)cc2OC)CC1,-6,6%,0%,7%,1%[10 µM],-4%
CC1(C(=O)NS(=O)(=O)Cc2ccccc2)CCN1C(=O)CCc1ccccc1 (stereo not drawn),21,·,·,4%,·,1%
O=S(=O)(Nc1ccc(-c2ccc(N3CCOCC3)nn2)cc1)c1ccc(Cl)c(Cl)c1,0,·,-20%,1%,·,?
C/C(CC(=O)Nc1cc(Cl)ccc1Cl)=N\NC(=O)COc1cccc(C)c1,-7,-10%,0%,-14%,-44%,?
Cc1cc2n(n1)SC(Nc1ccccc1)N2 (stereo not drawn),-9,4.5µM*,?,2%,3.2µM*,6%
CC(C)CN1CCc2nc(N3CCN(c4ncccn4)CC3)ncc2C1,·,·,·,?,·,-25%
Cc1ccc(-n2nnnc2SCC(=O)c2cc(C)n(CC3CCCO3)c2C)cc1 (stereo not drawn),34,0%,2%,-28%,4%,-20%
CC(C)Cn1c(CN(C)Cc2ccccc2)nc2c1c(=O)n(C)c(=O)n2C,28,-17%,?,6.5µM*,57%,7.3µM*
Cc1cccc(N2C(=O)N(CC(=O)C(C)(C)C)c3ccccc3S2(=O)=O)c1C,·,·,·,15µM*,·,13µM*
Cc1cccc(CSCCNC(=O)Nc2ccccc2)c1,-21,-2%,-1%,-20%,-3%,?
CC(C)c1ccc(NC(=O)Nc2nc(C(N)COCc3ccccc3)cs2)cc1 (stereo not drawn),?,·,·,16µM*,·,15µM*
